The full ranking holds about 140,000 sequences; the median of “enrichment ratio after two sorts for PhoP signalling” is about 0, and the highest 2% start at about 11. The sample as a whole holds a higher share of the highest values than the screen did.
B1: PhoQ; a variant is named by its letters at X, in order, P23837 (parent)
chain: MKKLLRLFFPLSLRVRFLLATAAVVLVLSLAYGMVALIGYSVSFDKTTFRLLRGESNLFYTLAKWENNKLHVELPENIDKQSPTMTLIYDENGQLLWAQRDVPWLMKMIQPDWLKSNGFHEIEADVNDTSLLLSGDHSIQQQLQEVREDDDDAEMTHSVAVNVYPATSRMPKLTIVVVDTIPVELKSSYMVWSWFIYVLSANLLLVIPLLWVAAWWSLRPIEALAKEVRELEEHNRELLNPATTRELTSLVRNLNRLLKSERERYDKYRTTLTDLTHSLKTPLXXLQXXLRSLRSEKMSVSDAEPVMLEQISRISQQIGYYLHRASMRGGTLLSRELHPVAPLLDNLTSALNKVYQRKGVNISLDISPEISFVGEQNDFVEVMGNVLDNACKYCLEFVEISARQTDEHLYIVVEDDGPGIPLSKREVIFDRGQRVDTLRPGQGVGLAVAREITEQYEGKIVAGESMLGGARMEVIFGRQHSAPKDE

Variants of: B1
Test: enrichment ratio after two sorts for PhoP signalling (ratio (wild type AVST 3.29)); higher = more functional
Settings: with PhoP (E. coli)
TKQL showed an enrichment ratio of 23.2.
In the case of MNQL, the enrichment ratio is reported as ≤ 0.25.
In the case of NAQL, the enrichment ratio is reported as ≤ 0.25.
Variant KAQL has an enrichment ratio of 1.07.
With WFHV the enrichment ratio was ≤ 0.25.
With AFMF the enrichment ratio was ≤ 0.25.
With WQHR the enrichment ratio was ≤ 0.25.
In the case of AKRK, the enrichment ratio is reported as ≤ 0.25.
In the case of KMEC, the enrichment ratio is reported as ≤ 0.25.
Work on TMSL yielded an enrichment ratio of 13.1.
For DMEI, the enrichment ratio was ≤ 0.25.
For TMFV, the enrichment ratio was 0.532.
With NMSL the enrichment ratio was ≤ 0.25.
TMEV showed an enrichment ratio of 25.
KMSL was tested, and the enrichment ratio was ≤ 0.25.
KMEI was tested, and the enrichment ratio was ≤ 0.25.
For NEEC, the enrichment ratio was ≤ 0.25.
In the case of TMEI, the enrichment ratio is reported as 17.7.
In the case of NEEV, the enrichment ratio is reported as ≤ 0.25.
Work on TMEC yielded an enrichment ratio of 11.9.
In the case of IVWG, the enrichment ratio is reported as ≤ 0.25.
For GKHD, the enrichment ratio was ≤ 0.25.
With RMMR the enrichment ratio was ≤ 0.25.
VNCL showed an enrichment ratio of 4.33.
For RQDI, the enrichment ratio was ≤ 0.25.
MCGY was tested, and the enrichment ratio was ≤ 0.25.
TMGL showed an enrichment ratio of 7.75.
With TMEL the enrichment ratio was 15.3.
In the case of TMWL, the enrichment ratio is reported as ≤ 0.25.
TMHL gave an enrichment ratio of 11.6.
Work on MMHL yielded an enrichment ratio of 1.34.
In the case of DMHL, the enrichment ratio is reported as ≤ 0.25.
With HEGR the enrichment ratio was ≤ 0.25.
IMAF was tested, and the enrichment ratio was ≤ 0.25.
LWKN was tested, and the enrichment ratio was ≤ 0.25.
For VRPW, the enrichment ratio was ≤ 0.25.
With HNFA the enrichment ratio was ≤ 0.25.
TPCH was tested, and the enrichment ratio was ≤ 0.25.
For VYYN, the enrichment ratio was ≤ 0.25.
VLGI was tested, and the enrichment ratio was ≤ 0.25.
GLCN showed an enrichment ratio of 12.8.
GLCI gave an enrichment ratio of 9.01.
For ELCN, the enrichment ratio was ≤ 0.25.
SLCN showed an enrichment ratio of 11.5.
In the case of CLLN, the enrichment ratio is reported as ≤ 0.25.
STCN showed an enrichment ratio of 8.56.
In the case of WLCN, the enrichment ratio is reported as ≤ 0.25.
Variant CLCN has an enrichment ratio of 23.2.
Variant SHLN has an enrichment ratio of 2.15.
Work on SHCN yielded an enrichment ratio of 13.2.
In the case of THCN, the enrichment ratio is reported as 4.64.
For GLLN, the enrichment ratio was ≤ 0.25.
In the case of VNQW, the enrichment ratio is reported as ≤ 0.25.
With HNQK the enrichment ratio was ≤ 0.25.
With YVDP the enrichment ratio was ≤ 0.25.
RGYW was tested, and the enrichment ratio was ≤ 0.25.
TCKY was tested, and the enrichment ratio was ≤ 0.25.
Work on SILN yielded an enrichment ratio of 8.2.
SVCN was tested, and the enrichment ratio was 19.4.
With KYCN the enrichment ratio was ≤ 0.25.
TSCN was tested, and the enrichment ratio was 26.6.
In the case of SVNL, the enrichment ratio is reported as ≤ 0.25.
With KSCN the enrichment ratio was ≤ 0.25.
Work on SSLN yielded an enrichment ratio of 6.84.
With NSCN the enrichment ratio was ≤ 0.25.
With SSCN the enrichment ratio was 16.9.
For FSCN, the enrichment ratio was ≤ 0.25.
SVLN showed an enrichment ratio of 7.1.
For SICN, the enrichment ratio was 20.7.
For KIAC, the enrichment ratio was ≤ 0.25.
With GADV the enrichment ratio was ≤ 0.25.
For GNVT, the enrichment ratio was ≤ 0.25.
In the case of LQFF, the enrichment ratio is reported as ≤ 0.25.
With YIPQ the enrichment ratio was ≤ 0.25.
With LFCN the enrichment ratio was ≤ 0.25.
For RNVA, the enrichment ratio was ≤ 0.25.
For IHQN, the enrichment ratio was ≤ 0.25.
With VDDC the enrichment ratio was ≤ 0.25.
DQCK was tested, and the enrichment ratio was ≤ 0.25.
With LVLE the enrichment ratio was ≤ 0.25.
VCCN was tested, and the enrichment ratio was ≤ 0.25.
SQCN gave an enrichment ratio of 10.1.
Work on SCCN yielded an enrichment ratio of 17.1.
With LVPD the enrichment ratio was ≤ 0.25.
With TRFL the enrichment ratio was ≤ 0.25.
With DSSW the enrichment ratio was ≤ 0.25.
Work on EETG yielded an enrichment ratio of 3.69.
For MITR, the enrichment ratio was ≤ 0.25.
SGDY was tested, and the enrichment ratio was ≤ 0.25.
SGWY was tested, and the enrichment ratio was ≤ 0.25.
SGYI showed an enrichment ratio of 2.6.
SGAY showed an enrichment ratio of 15.2.
With SGNY the enrichment ratio was ≤ 0.25.
With SGGY the enrichment ratio was 22.8.
For MFNP, the enrichment ratio was ≤ 0.25.
In the case of RNKF, the enrichment ratio is reported as ≤ 0.25.
For GSLY, the enrichment ratio was 7.32.
Variant GSTI has an enrichment ratio of 12.2.
Variant GSCF has an enrichment ratio of 11.5.
With GSWI the enrichment ratio was ≤ 0.25.
In the case of GSHF, the enrichment ratio is reported as ≤ 0.25.
In the case of KSCF, the enrichment ratio is reported as ≤ 0.25.
MERP was tested, and the enrichment ratio was ≤ 0.25.
In the case of VWLN, the enrichment ratio is reported as ≤ 0.25.
In the case of DNMN, the enrichment ratio is reported as ≤ 0.25.
Variant AALA has an enrichment ratio of 7.36.
For AAAT, the enrichment ratio was ≤ 0.25.
Variant ATLA has an enrichment ratio of 9.51.
For AALK, the enrichment ratio was 12.
NAMK was tested, and the enrichment ratio was ≤ 0.25.
For KALK, the enrichment ratio was ≤ 0.25.
With AALT the enrichment ratio was 11.9.
ATLK was tested, and the enrichment ratio was 17.
With AAMK the enrichment ratio was 35.5.
YTLK was tested, and the enrichment ratio was ≤ 0.25.
NALK was tested, and the enrichment ratio was ≤ 0.25.
For AIMK, the enrichment ratio was ≤ 0.25.
HSVK was tested, and the enrichment ratio was ≤ 0.25.
TFLL showed an enrichment ratio of 3.21.
With PAYK the enrichment ratio was ≤ 0.25.
With PNPY the enrichment ratio was ≤ 0.25.
In the case of GVVL, the enrichment ratio is reported as 1.14.
For FWES, the enrichment ratio was ≤ 0.25.
For MFHN, the enrichment ratio was ≤ 0.25.
With VGKH the enrichment ratio was ≤ 0.25.
TSNY was tested, and the enrichment ratio was 8.01.
TSNT showed an enrichment ratio of 11.9.
With KSNS the enrichment ratio was ≤ 0.25.
In the case of NSAT, the enrichment ratio is reported as ≤ 0.25.
In the case of TSAT, the enrichment ratio is reported as 11.6.
In the case of KSAT, the enrichment ratio is reported as ≤ 0.25.
In the case of KSNT, the enrichment ratio is reported as ≤ 0.25.
With TSNW the enrichment ratio was ≤ 0.25.
TSNS gave an enrichment ratio of 12.8.
GLRK was tested, and the enrichment ratio was ≤ 0.25.
FLKG was tested, and the enrichment ratio was 0.285.
With GCSH the enrichment ratio was ≤ 0.25.
For AATM, the enrichment ratio was 0.767.
RWIC was tested, and the enrichment ratio was ≤ 0.25.
For FLKL, the enrichment ratio was ≤ 0.25.
For GNCG, the enrichment ratio was ≤ 0.25.
Variant GILN has an enrichment ratio of 10.6.
For GICN, the enrichment ratio was 13.8.
GICI was tested, and the enrichment ratio was 7.05.
With GICP the enrichment ratio was ≤ 0.25.
GICA gave an enrichment ratio of 11.2.
GNCN was tested, and the enrichment ratio was ≤ 0.25.
GNCA was tested, and the enrichment ratio was 9.24.
GICS showed an enrichment ratio of 11.2.
Variant GIVG has an enrichment ratio of 10.4.
With GICG the enrichment ratio was 15.9.
In the case of GNCS, the enrichment ratio is reported as 7.94.
For CLFS, the enrichment ratio was ≤ 0.25.

Source: a collection of fitness landscapes (doi:10.1126/science.1257360)
